{
  "source": "PubChem BioAssay AID743093",
  "about": "(The Scripps Research Institute Molecular Screening Center, 2013)",
  "note": "In all, about 150,000 compounds went through this assay and about 100 (0.067%) were called active. This excerpt belongs to a sample that is enriched for actives. A number with no mark means an inactive call.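 The calls were made as follows: active = inhibition above the mean plus 3 SD of compounds within the control limits, set per campaign (cut at about 38% in these data); inactive = the rest.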",
  "data": [
    {"assay": "late stage P. falciparum gametocyte viability inhibitors, primary screen, ATP luminescence, HTS (AID 743093);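 also: 0% = DMSO wells and 100% = medium only without gametocytes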", "conditions": "P. falciparum stage V gametocytes, 24 h, at 10.9 µM, hits give high values", "values": [
      {"smiles": "O=C(Cc1ccc(Br)cc1)NCCc1ccccc1", "inhibition": "15.4%"},
      {"smiles": "CCSCc1nc(N)nc(NCCc2ccccc2)n1", "inhibition": "-2.31%"},
      {"smiles": "O=C(CC(c1ccccc1)c1cc(Cl)ccc1O)NCCN1CCOCC1", "note": "(stereo unspecified)", "inhibition": "-8.49%"},
      {"smiles": "Cn1cc(CN2CCC(C(O)CCc3ccccc3)CC2)c(-c2ccccc2F)n1", "note": "(stereo unspecified)", "inhibition": "9.2%"},
      {"smiles": "O=[N+]([O-])c1ccccc1/C=C/CN1CCCC(CO)C1", "note": "(stereo unspecified)", "inhibition": "-16.5%"},
      {"smiles": "Cc1cc(C)n(-c2ccc3nncn3n2)n1", "inhibition": "38.2% (active)"},
      {"smiles": "COC(=O)C1(C)NC(c2ccc(F)cc2)C2C(=O)N(c3ccccc3)C(=O)C21", "note": "(stereo unspecified)", "inhibition": "-19.3%"},
      {"smiles": "O=C(N[C@@H](Cc1ccccc1)C(=O)OCc1ccccc1)c1nc[nH]c1C(=O)N[C@@H](Cc1ccccc1)C(=O)OCc1ccccc1", "inhibition": "0.44%"},
      {"smiles": "Oc1c(Br)cc(/C=N/NC(=S)NCC2CCCO2)cc1Br", "note": "(stereo unspecified)", "inhibition": "-1.52%"},
      {"smiles": "CCOC(=O)c1sc(/N=C/C2=C(O)CC(C)(C)CC2=O)c(C(=O)OCC)c1C", "inhibition": "22.4%"},
      {"smiles": "CC(=O)Nc1ccc(Oc2ccc3c(c2)C(=O)NC3=O)cc1", "inhibition": "10.6%"},
      {"smiles": "CCc1ccc(NC(=O)N[C@H](C(=O)O)C(C)CC)cc1", "note": "(stereo partly specified)", "inhibition": "-3.41%"},
      {"smiles": "COc1ccc2ccn(C)c2c1", "inhibition": "3.29%"},
      {"smiles": "CCCNC(=S)N1CCC(NC(=O)c2ccc(OC)cc2)CC1", "inhibition": "-3.26%"},
      {"smiles": "Cc1nc([N+](=O)[O-])cn1CC(=O)Nc1ccc(Cl)cc1", "inhibition": "2.38%"},
      {"smiles": "COc1ccc(N(CC(=O)NCCSCc2cccc(Cl)c2)S(C)(=O)=O)cc1", "inhibition": "1.88%"},
      {"smiles": "O=S(=O)(c1ccc(Cl)cc1)N1CCCN(c2ccc(C(F)(F)F)cn2)CC1", "inhibition": "-9.4%"},
      {"smiles": "O=C(C1CCC1)N1CCN(c2ccccc2)CC1", "inhibition": "10.5%"},
      {"smiles": "Cc1ccc2c(O)c(Cc3ccccc3)c(=O)[nH]c2n1", "inhibition": "-11.8%"},
      {"smiles": "O=C1CC(=O)Nc2cc(S(=O)(=O)N3CCN(c4cccc(C(F)(F)F)c4)CC3)ccc2N1", "inhibition": "38.8% (active)"},
      {"smiles": "CC(C)(C)NC(=O)/C(=C/c1cccnc1)NC(=O)c1ccco1", "inhibition": "-3.01%"},
      {"smiles": "COc1ccc(NC(=O)CS(=O)(=O)c2ccccc2)cc1", "inhibition": "34.6%"},
      {"smiles": "O=C(CCc1ccccc1)Nc1ncc([N+](=O)[O-])s1", "inhibition": "-11.7%"},
      {"smiles": "O=C1NC[C@@H](c2ccccc2)OC(=O)[C@H](Cc2ccc(F)cc2)CC/C=C/C[C@H]1CC(=O)N(CCO)Cc1ccccc1", "inhibition": "4.53%"},
      {"smiles": "CCOc1cc2ccccc2cc1C(=O)Nc1ccccn1", "inhibition": "3.24%"},
      {"smiles": "O=C(c1ccco1)N1CCN(c2cccc(Cl)c2)CC1", "inhibition": "4.74%"},
      {"smiles": "CC(=O)N1CCC(N(C(=O)Nc2ccc(Cl)cc2)C(C)C)CC1", "inhibition": "-9.52%"},
      {"smiles": "Cc1cccc(C)c1OCCN1CCOCC1", "inhibition": "-12.2%"},
      {"smiles": "O=C(NC(=O)N1CCSCC1)c1c(Cl)cccc1Cl", "inhibition": "-10.9%"},
      {"smiles": "COc1ccc(OC)c(C(=O)NC(CC(N)=O)c2ccc(N3CCC(N4CCCCC4)CC3)c([N+](=O)[O-])c2)c1", "note": "(stereo unspecified)", "inhibition": "0.29%"},
      {"smiles": "CCOC(=O)c1cnc(COc2ccccc2Cl)[nH]c1=O", "inhibition": "-10.2%"},
      {"smiles": "CCCc1ccc(OCCNC(=O)c2ccccc2Br)cc1", "inhibition": "17.8%"},
      {"smiles": "CC(C)Cc1nnc(NC(=O)CCc2ccccc2)s1", "inhibition": "-5.6%"},
      {"smiles": "OC(CNC1CCCC1)COc1ccc(F)cc1", "note": "(stereo unspecified)", "inhibition": "-4.99%"},
      {"smiles": "CCOC(=O)c1c(C)[nH]c(=S)c(C#N)c1-c1ccccc1", "inhibition": "-28.7%"},
      {"smiles": "COc1cc(OC)cc(-c2c(-c3cccs3)c3cc(-c4ccc(OC)nc4)ccc3n2C)c1", "inhibition": "-3.15%"},
      {"smiles": "COc1cccc(CNc2ncc(-c3ccccc3)n2C)c1", "inhibition": "-4.96%"},
      {"smiles": "COc1ccc(C(C)NC(=O)C2CCCC2)cc1", "note": "(stereo unspecified)", "inhibition": "7.38%"},
      {"smiles": "Cc1c(CN2CC[C@@H](N3CCN(c4ccccn4)CC3)[C@H](O)C2)[nH]c2ccc(F)cc12", "inhibition": "-10.1%"},
      {"smiles": "COc1ccc(-c2cc3ncccc3cn2)cc1", "inhibition": "-25%"},
      {"smiles": "COc1cc(OC)cc(-c2c(C#Cc3ccsc3)c3cc(-c4ccc(SC)cc4)ccc3n2C)c1", "inhibition": "3.56%"},
      {"smiles": "COC(=O)[C@]1(C)N[C@H](c2ccc(-c3ccc(Cl)c(Cl)c3)cc2)[C@@H]2C(=O)N(C)C(=O)[C@@H]21", "inhibition": "15.7%"},
      {"smiles": "Cc1ccc(S(=O)(=O)Nc2nc(C)cc(N/N=C/c3ccc(O)cc3)n2)cc1", "inhibition": "42.5% (active)"},
      {"smiles": "CN(C)CCCNC(=S)N1CCC(c2nc3ccccc3[nH]2)CC1", "inhibition": "-17.4%"},
      {"smiles": "COc1ccccc1C(=O)Nn1cnnc1", "inhibition": "-1.75%"},
      {"smiles": "COc1ccccc1-n1c(SCC(=O)O)nc2sc3c(c2c1=O)CCC3", "inhibition": "-0.96%"},
      {"smiles": "Cc1ccc(C)c(SCc2nc3sc(C(=O)O)c(C)c3c(=O)[nH]2)c1", "inhibition": "8.97%"},
      {"smiles": "CCc1cc(CNC(=O)CC2C(=O)NCCN2Cc2ccccc2C(F)(F)F)on1", "note": "(stereo unspecified)", "inhibition": "-0.11%"},
      {"smiles": "CCCn1c(=O)c(C(=O)Nc2cc(C)ccn2)c(O)c2ccccc21", "inhibition": "-14.8%"},
      {"smiles": "CCC(CO)Oc1cc(NC(=O)c2cccc(F)c2)c2ncn(C(C)C)c2c1", "note": "(stereo unspecified)", "inhibition": "-8.65%"},
      {"smiles": "O=C1N[C@@H](Cc2ccccc2)C(=O)N2[C@H]1C[C@]1(Br)c3ccccc3N(S(=O)(=O)c3ccccc3)[C@H]21", "inhibition": "12.6%"},
      {"smiles": "Cc1cc(N2CCN(c3ccccc3)CC2)nc(N2CCOCC2)n1", "inhibition": "-32.2%"},
      {"smiles": "COc1ccc(-c2sc3ccc(OC)cc3c2C#Cc2ccccn2)cc1", "inhibition": "11.6%"},
      {"smiles": "Cc1ccc(S(=O)(=O)N2CCN(C)CC2)cc1", "inhibition": "-1.33%"},
      {"smiles": "COc1ccc(NC(=O)C2=NNC(=O)CC2)cc1S(=O)(=O)N1CCCCC1", "inhibition": "3.13%"},
      {"smiles": "CCCc1nc2oc3c(=O)[nH]cnc3c2c2c1COC(C)(C)C2", "inhibition": "8.46%"},
      {"smiles": "COc1ccc(NC(=O)C2C3CCC(O3)C2C(=O)O)cc1OC", "note": "(stereo unspecified)", "inhibition": "7.46%"},
      {"smiles": "COc1ccc(NC(=O)c2cc(-c3ccc(C)cc3)on2)cc1", "inhibition": "-2.96%"},
      {"smiles": "O=C(Cc1c(F)cccc1Cl)Nc1ncc([N+](=O)[O-])s1", "inhibition": "39.5% (active)"},
      {"smiles": "CCCCC(CC)CNCc1cccn1CCN1CCOCC1", "note": "(stereo unspecified)", "inhibition": "-25.6%"},
      {"smiles": "CN(Cc1ccccc1)C(=O)c1ccc(COc2ccccc2)cc1", "inhibition": "-8.25%"},
      {"smiles": "Cc1cc(N/N=C\\c2ccc(Br)cc2)nc(-n2nc(C)cc2C)n1", "inhibition": "-0.66%"},
      {"smiles": "Cc1cc(F)ccc1NC(=O)C(C)n1c2ccccc2c2nc(=O)cc(C)n21", "note": "(stereo unspecified)", "inhibition": "-11.9%"},
      {"smiles": "CC(=O)NS(=O)(=O)c1ccc(N/C(N)=N/c2nc(C)cc(C)n2)cc1", "inhibition": "11.7%"},
      {"smiles": "O=C(Nc1nnc(CCN2CCCCC2)s1)c1cccc(Cl)c1", "inhibition": "7.08%"},
      {"smiles": "CN(C(=O)c1cccc(NC(=O)Cc2ccc([N+](=O)[O-])cc2)c1)C1CCC1", "inhibition": "-9.69%"},
      {"smiles": "COC(=O)CN1C(=O)[C@H]2[C@@H](C3CC3)N3C(=O)CN(Cc4ccc(-c5ccccc5)cc4)C(=O)[C@@]3(Cc3ccccc3)[C@H]2C1=O", "inhibition": "-19.5%"},
      {"smiles": "Cc1ccc(-c2ccnc3[nH]n(-c4ccccc4)c(=O)c23)cc1", "inhibition": "-20.9%"},
      {"smiles": "CCc1nc(N2CCN(C(C)=O)CC2)c2c3c(sc2n1)CCCC3", "inhibition": "-2.91%"},
      {"smiles": "CC1=CC(C)(C)NC(=S)N1NC(=O)c1ccccc1Cl", "inhibition": "-21.8%"},
      {"smiles": "Cc1ccc(C(=O)NNC2=Nc3cc([N+](=O)[O-])ccc3OC2)cc1", "inhibition": "5.16%"},
      {"smiles": "CCC(C(=O)NCCC(C)C)N(Cc1ccccc1Cl)C(=O)c1snc(C(N)=O)c1N", "note": "(stereo unspecified)", "inhibition": "-26.1%"},
      {"smiles": "Cc1c(NC(=O)CSCc2ccccc2)cccc1C(=O)O", "inhibition": "19%"},
      {"smiles": "CN(c1ccccn1)c1ncnc2[nH]ncc12", "inhibition": "2.58%"},
      {"smiles": "Cc1cc(C)cc(NC(=O)NC2CCN(CC(=O)Nc3cccc(Cl)c3C)CC2)c1", "inhibition": "-10.3%"},
      {"smiles": "CCCNC(=O)CSc1nc(Cc2ccccc2)nc2ccccc12", "inhibition": "-0.29%"},
      {"smiles": "O=Cc1c(NCCCN2CCCC2=O)c2ccccc2[nH]c1=O", "inhibition": "-5.27%"},
      {"smiles": "CCOC(=O)C1(Cc2ccccc2C)CCCN(S(C)(=O)=O)C1", "note": "(stereo unspecified)", "inhibition": "-3.76%"},
      {"smiles": "CC(=O)C(C)n1cnc2scc(-c3ccc(C)cc3)c2c1=O", "note": "(stereo unspecified)", "inhibition": "13.9%"},
      {"smiles": "CCOc1cc(/C=N/Nc2cc(C)nc3ccc(C)cc23)ccc1O", "inhibition": "10.4%"},
      {"smiles": "O=C(O)c1ccccc1NC(=O)c1ccccc1-c1ccccc1C(=O)O", "inhibition": "-11.4%"},
      {"smiles": "CC(C)=CCN1CCN(CCCc2ccccc2)CC1CCO", "note": "(stereo unspecified)", "inhibition": "26.8%"},
      {"smiles": "O=S(=O)(c1cccc(C(F)(F)F)c1)N1CCN(c2cnccn2)CC1", "inhibition": "-34.2%"},
      {"smiles": "CSc1ccc(S(=O)(=O)N2CCC(C(=O)NCCc3ccccc3)CC2)cc1", "inhibition": "-3.09%"},
      {"smiles": "COc1ccccc1-n1cn[nH]c1=S", "inhibition": "2.72%"},
      {"smiles": "O=C(c1ccc(F)cc1)n1cc(C(=S)N2CCOCC2)c2ccccc21", "inhibition": "0.53%"},
      {"smiles": "O=C(c1ccco1)N1CCN(C(=O)C2c3ccccc3Oc3ccccc32)CC1", "inhibition": "42.8% (active)"},
      {"smiles": "COc1ccc(CN(Cc2ccc(OC)cc2)C(=O)c2cccs2)cc1", "inhibition": "2.88%"},
      {"smiles": "COc1ccccc1C(=O)Nc1ccc(Nc2ccccc2)cc1", "inhibition": "-11.9%"},
      {"smiles": "CCOC(=O)CSc1nc(C)c(Oc2ccc(Cl)cc2Cl)c(=O)[nH]1", "inhibition": "-4.17%"},
      {"smiles": "CC(=O)Cn1cnc2c(cnn2-c2ccccc2)c1=O", "inhibition": "2.17%"},
      {"smiles": "CCOc1cc(C)ccc1OCc1nnc(SCC(=O)Nc2cccc(C(=O)O)c2)n1-c1ccccc1", "inhibition": "15.6%"},
      {"smiles": "COc1cc(OC)c(C(=S)N2CCCC2)cc1OC", "inhibition": "-6.55%"},
      {"smiles": "N#CCSc1nc(-c2ccccc2)nc2ccc(F)cc12", "inhibition": "-8.79%"},
      {"smiles": "COc1ccc(S(=O)(=O)NCCCc2ccccc2)cc1", "inhibition": "-6.3%"},
      {"smiles": "COc1cc2c(cc1OC)C(C(=O)Nc1cc(C)c(OC)c(C)c1)CC(=O)N2", "note": "(stereo unspecified)", "inhibition": "5.54%"}
    ]}
  ]
}
